# POLB inh = blocks human DNA polymerase beta activity; P06746; Pol beta primer extension/strand displacement, fluorescence kinetic; Potency, µM (doses to about 114 µM), without a hit: at the top dose activity change, negative = inhibition, usual class: inhibitors; 340,000 tested, 1.3% active; also: potency is read from the fitted curve at half-maximal effect; % is scaled to controls: 0 for no effect and ±100 for the full control effect
#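 Enzyme-only controls used 10 nM Pol beta; buffer lacking enzyme served as negative control. Compound preincubated 15 min, then 50 nM substrate added; 0 and 10 min reads at room temperature.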
# POLI inh = blocks human DNA polymerase iota activity | 390,000 tested, 1% active | Q9UNA4 | Pol iota fluorescent replication assay, 10 min | AID 588590 | Potency, µM (series often up to 115 µM), for inactives: at the highest dose activity, negative = inhibition, most hits filed as inhibitors; also: potency is read from the fitted curve at half-maximal effect
#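 Pol iota at 10 nM preincubated 15 min with compounds at room temperature; reaction started with fluorescent substrate, 50 nM final. Fluorescence read kinetically at 0 and 10 min; buffer-only wells as negative control.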
# PI5P4K alpha inh = blocks human PI5P4K alpha kinase activity; max response, %; AID 652105; 330,000 tested, 1.2% active; PI5P4Kalpha enzyme, ADP-Glo luminescence, 60 min; active compounds read low; P48426; active = max response of -50% or lower; inconclusive = between -30% and -50%; inactive = -30% or higher; also: value at the top dose of about 77 µM; % is scaled to controls: 0 for no effect and ±100 for the full control effect
# Target sequence (P48426 whole entry, looked up): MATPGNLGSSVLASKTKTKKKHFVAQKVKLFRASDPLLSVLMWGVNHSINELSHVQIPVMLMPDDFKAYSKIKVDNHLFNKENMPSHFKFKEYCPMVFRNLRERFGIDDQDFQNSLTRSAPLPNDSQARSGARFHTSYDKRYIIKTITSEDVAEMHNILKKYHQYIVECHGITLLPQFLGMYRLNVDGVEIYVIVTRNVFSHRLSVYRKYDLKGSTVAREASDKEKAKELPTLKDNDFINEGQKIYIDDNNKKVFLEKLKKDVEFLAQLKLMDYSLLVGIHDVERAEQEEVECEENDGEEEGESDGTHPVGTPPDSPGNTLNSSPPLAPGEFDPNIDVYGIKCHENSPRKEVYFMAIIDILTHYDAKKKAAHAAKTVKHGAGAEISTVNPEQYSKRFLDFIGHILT
#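 Quantitative HTS of the MLSMR library against PI5P4Kalpha with substrate. ATP added last at 5 microM final; room temperature, 60 minutes. Remaining ATP depleted, ADP converted and read as luminescence.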
# FEN1 inh-1 = inhibitors of human flap endonuclease 1; Potency, µM (titrated, usually from 114 µM), for the others: at the highest dose activity change, negative = inhibition, actives largely listed as inhibitors; P39748; 390,000 tested, 0.35% active; Recombinant FEN1 flap cleavage, fluorescence, 15 min; also: potency is read from the fitted curve at half-maximal effect; % is scaled to controls: 0 for no effect and ±100 for the full control effect; nearly all actives have a fitted effect of over 65% in size
#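 Quantitative HTS format: each compound was titrated, incubated with 10 nM nuclease for 15 min at room temperature, then challenged with flap substrate at 50 nM final. Signal change over 15 min gave concentration–effect curves.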
# Pol eta inh = DNA polymerase eta (human) inhibition; AID 588591; Potency, µM (titrated, usually from 114 µM), for the others: at the top dose activity change, negative = inhibition, actives largely listed as inhibitors; 390,000 tested, 1.2% active; recombinant Pol eta, fluorescent DNA replication assay; Q9Y253; also: potency is read from the fitted curve at half-maximal effect; % is scaled to controls: 0 for no effect and ±100 for the full control effect
#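 Pol eta (10 nM) was preincubated with compounds for 15 min at room temperature, after which fluorescent replication substrate (50 nM final) was added to start the reaction. Fluorescence was read kinetically at 0 and 10 min.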
# POLK inh = inhibitors of human DNA polymerase kappa | 400,000 tested, 0.53% active | AID 588579 | Potency, µM (highest dose often 107 µM), for the others: top-dose activity, negative = inhibition, actives largely listed as inhibitors | Q9UBT6 | purified Pol kappa, fluorescent DNA synthesis assay, 10 min; also: potency is read from the fitted curve at half-maximal effect; % is scaled to controls: 0 for no effect and ±100 for the full control effect
#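 Readout: fluorescence, taken kinetically at 0 and 10 min. Conditions: 10 nM Pol kappa, 15 min RT compound preincubation, 50 nM substrate final. Controls: enzyme-free buffer wells.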
# FEN1 inh-2 = confirmation of human FEN1 inhibitors; shares compounds with FEN1 inh-1; FEN1 flap cleavage, TAMRA/BHQ2 fluorogenic DNA substrate; Potency, µM, actives largely listed as inhibitors; 880 tested, 79% active; AID 720498; also: potency is read from the fitted curve at half-maximal effect; nearly all actives have a fitted effect of over 60% in size
# Starred values were filed as active, the others as inactive; u = inconclusive; x = no result given; [ ] = remark or other dose. An excerpt weighted towards active compounds, which were near 2.8% of everything screened. Unless noted, calls follow the shape of the dose curve; as a rule, active = well fitted curve in the direction sought with a large enough effect; inconclusive = small, poorly fitted or top-dose-only effect, or another doubt; inactive = no such curve, though single readings can be large; an effect the other way counts as inactive or inconclusive.
SMILES,POLB inh,POLI inh,PI5P4K alpha inh,FEN1 inh-1,Pol eta inh,POLK inh,FEN1 inh-2
c1nc(NCCCN2CCCCC2)c2cc(-c3ccc4c(c3)OCO4)ccc2n1,x,x,x,x,x,x,34*
Cc1ccc(C(=O)OC(C)C(=O)NC2CCCCC2C)s1 (stereo unspecified),x,11%,-6,-2%,-2%,3%,x
COc1ccc(Nc2nc(N3CCCC3)c3ccccc3n2)cc1,35µM*,u,1,u,-29%,-5%,34*
Cc1ccc2oc(=O)c(/C=C(\O)C(C)(C)C)nc2c1,-3%,15%,-6,50µM*,-10%,13%,34*
COc1cccc(NC(=S)NCCC(c2ccccc2)c2ccccc2)c1,6%,-9%,9,11%,-16%,-6%,x
O=C(COc1ccc(Br)cc1)N1CCCCCC1,22%,-13%,x,-5%,-10%,1%,x
OC[C@@H](O)[C@H](O)C(/C=N/Nc1ccccc1)=N\Nc1ccccc1,1%,126%,4,-21%,-12%,-14%,x
O=C(O)/C=C/c1cnc2ccccc2n1,-5%,24%,-1,17%,-14%,-9%,x
CCN(CC)CCN1C(=O)c2cccc3cc(N)cc(c23)C1=O,u,u,2,50µM*,-15%,u,u
CC(C)=CCN1CCN(Cc2ccc3nsnc3c2)CC1CCO (stereo unspecified),8%,154%,-6,6%,-20%,0%,x
O=C(COC(=O)/C=C/c1cccc(C(F)(F)F)c1)NC(=O)NCc1ccco1,x,15%,1,-4%,-17%,-3%,x
CCOC(=O)c1[nH]c(C)c(C(=O)O)c1C,0%,x,x,x,x,x,x
O=C(Nc1ccccc1C(=O)NC1CC1)c1ccc([N+](=O)[O-])o1,x,50µM*,u,-14%,32µM*,-35%,u
O=C1CS(=O)(=O)C2(C(=O)N(Cc3cccc(F)c3)c3ccccc32)N1c1ccccc1 (stereo unspecified),-1%,-4%,x,0%,-2%,-5%,x
CCCN1CCN(CCCNC(=O)c2cc3c(Cl)nc4ccccc4c3s2)CC1,2%,31%,x,45µM*,-26%,-7%,u
CCOc1ccc(/C=C2/SC(=S)N(C(C(=O)O)c3ccccc3)C2=O)cc1OCC (stereo unspecified),-15%,u,-4,-2%,u,-2%,x
CC(C)Nc1nc(-c2ccccc2)nc(-n2ccnc2)n1,0%,9%,x,-10%,-4%,-6%,x
CN(C)CCCN1C(=O)c2cccc3c([N+](=O)[O-])ccc(c23)C1=O,u,u,-5,50µM*,-17%,-8%,34*
O=C1NC(=O)/C(=C/c2cc3c(cc2Br)OCO3)S1,-18%,u,u,-8%,-12%,0%,x
COc1ccc(-c2cn3c(n2)sc2cc(C(=O)NCCCN4CCCCC4)ccc23)cc1,-7%,7%,x,-19%,u,-23%,67*
O=C(CSc1ccc2nnc(-c3cccnc3)n2n1)NCc1ccco1,0%,-13%,-8,18%,-2%,-10%,x
O=C1c2cccc3cccc(c23)C(=O)N1OS(=O)(=O)c1ccc(Br)cc1,19%,80%,-2,u,0%,3%,11*
CCNC(=O)CC1C(=O)N(c2ccc(C)cc2)C(=O)N1Cc1ccc(C)cc1 (stereo unspecified),42%,12%,x,-3%,-8%,-12%,x
Cc1cccc(-n2c(C)cc(C(=O)C(=O)Nc3ccccc3F)c2C)c1C,-2%,-14%,x,16%,2%,-2%,x
Nc1ccc2nc(-c3cccc(-c4nc5ccc(N)cc5[nH]4)c3)[nH]c2c1,u,u,-16,u,u,35µM*,38*
SMILES,POLB inh,POLI inh,PI5P4K alpha inh,FEN1 inh-1,Pol eta inh,POLK inh,FEN1 inh-2
C=CCNC(=O)N1CCC(n2nccc2NC(=O)CCCc2ccccc2)CC1,21%,-18%,1,18%,4%,-7%,x
C/C=C\C(=O)Nc1cccc(C2=NOC3(C2)C[C@H](C(N)=O)N(C(=O)/C=C/CC)C3)c1 (stereo partly specified),32%,13%,11,-1%,3%,-1%,x
N#Cc1cccc(C(=O)Nc2ccc(S(=O)(=O)Nc3nccs3)cc2)c1,x,-20%,-13,13%,-1%,-13%,x
CC(C)(C)/C(O)=C/c1nc2cc(Cl)ccc2oc1=O,4%,5%,-3,28µM*,-7%,-19%,12*
CC(C)OCc1cc(CN2CCN(c3cccc(C(F)(F)F)c3)CC2)c(O)c2ncccc12,19%,11%,x,1%,3%,0%,x
O=C(CSc1nnc(-c2ccco2)o1)c1ccc[nH]1,14µM*,14µM*,-86*,-16%,u,u,u
COc1ccc([C@]23Cc4cc(OC)c(OC)cc4C(O2)C2=C(CC4(CCCCC4)OC2=O)O3)cc1,19%[22.9 µM],x,x,x,x,x,x
Cc1ccc2nc(N=C(N)N)nc(C)c2c1,-9%,48%,1,50µM*,-6%,10%,34*
O=C(O)c1ccc(S(=O)(=O)c2ccccc2C(=O)O)c([N+](=O)[O-])c1,u,-15%,-8,12%,8%,-2%,x
Cc1c(O)ccc2c(CN3CCN(Cc4ccccc4)CC3)cc(=O)oc12,-2%,14%,0,12%,-8%,8%,x
Cc1cc(C)c(NC(=O)CN2C(=O)CCSc3ccc(S(=O)(=O)N4CCCC4)cc32)c(C)c1,u,12%,x,-6%,1%,-11%[60.1 µM],x
CN(C)CCCNc1cc(O)c2ncccc2c1,x,6.3µM*,x,-27%,-5%,-13%,38*
O=C(COC(=O)c1ccc([N+](=O)[O-])o1)NCc1ccccc1,x,u,6,u,50µM*,-24%,13*
NC1CCN(c2c(F)cc3c(=O)c(C(=O)O)cn(C4CC4)c3c2Cl)C1 (stereo unspecified),u,1%,-9,32µM*,-6%,11%,u
Nc1ccc2nc(-c3cc(Cl)c(N)c(Cl)c3)[nH]c2c1,u,-11%,u,50µM*,u,u,u
CCOC(=O)CSc1nc2cc3c(cc2c(=O)n1CCCC(=O)NCCc1ccc(OC)c(OC)c1)OCO3,2%,-5%,x,-1%,-10%,8%[60.1 µM],x
O=C(CSc1nc(-c2ccccc2)nc2cc(=O)[nH]n12)Nc1ccccc1,u,u,x,-9%,-2%,-9%[60.1 µM],x

# Screens as filed in PubChem BioAssay.
